Data: PubChem BioAssay AID1159580 (chemical genetic matrix, 2015)
About 2,000 (36%) of roughly 5,500 compounds were called active. Inconclusive results (about 18%) are left out. Cut-off read from the data, not from the text of the source: active = normalized growth mostly below about 0.91 (no sharp cut-off); inconclusive = no clear call, values can overlap the other calls; inactive = mostly above about 0.92. Some of the results follow.

Assay: chemical genetic growth profiling, strain panel (AID 1159580);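 note: tested at 20 µM; growth read once vehicle control cultures reached saturation at 30 °C; 1 = growth at the plate median or of vehicle wells; lower values mean less growth of the strain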
Conditions: S. cerevisiae deletion strains, growth OD

Measured: normalized growth

CC[C@]1(O)CC2CN(CCc3c([nH]c4ccccc34)[C@@](C(=O)OC)(c3cc4c(cc3OC)N(C)[C@H]3[C@@](O)(C(=O)OC)[C@H](OC(C)=O)[C@]5(CC)C=CCN6CC[C@]43[C@@H]65)C2)C1 (some centres undefined)
inactive: locus YAL021C, strain ccr4, active compounds read low 1 | locus YAL026C, strain drs2, active compounds read low 0.948 | locus YAL030W, strain snc1, active compounds read low 0.985 | locus YBL061C, strain skt5, active compounds read low 0.975 | locus YBR009C, strain hhf1, active compounds read low 0.941 | locus YBR023C, strain chs3, active compounds read low 0.984 | locus YBR171W, strain sec66, active compounds read low 0.959 | locus YBR231C, strain swc5, active compounds read low 0.982 | locus YBR279W, strain paf1, active compounds read low 0.98 | locus YCL011C, strain gbp2, active compounds read low 0.983 | locus YCL016C, strain dcc1, active compounds read low 1.01 | locus YCL061C, strain MRC1, active compounds read low 1.02 | locus YCL069W, strain vba3, active compounds read low 0.969 | locus YCR088W, strain abp1, active compounds read low 0.974 | locus YDL005C, strain med2, active compounds read low 0.972 | locus YDL040C, strain nat1, active compounds read low 0.969 | locus YDR001C, strain nth1, active compounds read low 0.973 | locus YDR069C, strain doa4, active compounds read low 1 | locus YDR137W, strain rgp1, active compounds read low 0.979 | locus YDR159W, strain sac3, active compounds read low 0.928 | locus YDR195W, strain ref2 0.951 | locus YDR297W, strain sur2, active compounds read low 0.975 | locus YDR334W, strain swr1, active compounds read low 0.955 | locus YDR335W, strain msn5, active compounds read low 0.981 | locus YDR392W, strain spt3, active compounds read low 0.859 | locus YEL003W, strain gim4, active compounds read low 0.954 | locus YEL037C, strain rad23, active compounds read low 0.963 | locus YEL061C, strain CIN8 (second series), active compounds read low 0.962 | locus YER015W, strain faa2, active compounds read low 0.961 | locus YER016W, strain bim1, active compounds read low 0.989 | locus YER111C, strain swi4, active compounds read low 0.972 | locus YER155C, strain BEM2 (second series), active compounds read low 0.907 | locus YFR010W, strain ubp6, active compounds read low 0.948 | locus YGL167C, strain pmr1, active compounds read low 0.972 | locus YGL173C, strain kem1, active compounds read low 0.976 | locus YGL227W, strain vid30, active compounds read low 0.947 | locus YGL240W, strain doc1, active compounds read low 0.954 | locus YGL253W, strain hxk2, active compounds read low 1.01 | locus YHR013C, strain ard1, active compounds read low 0.949 | locus YHR027C, strain rpn1, active compounds read low 0.957 | locus YHR030C, strain SLT2, active compounds read low 0.991 | locus YHR079C, strain IRE1, active compounds read low 0.975 | locus YHR142W, strain chs7, active compounds read low 1.02 | locus YJL092W, strain hpr5, active compounds read low 0.973 | locus YJL095W, strain BCK1 (second series), active compounds read low 0.978 | locus YJL095W, strain BCK1, active compounds read low 0.992 | locus YJL115W, strain asf1, active compounds read low 0.956 | locus YJL129C, strain trk1, active compounds read low 0.986 | locus YJL154C, strain vps35, active compounds read low 0.965 | locus YJL164C, strain tpk1, active compounds read low 0.956 | locus YJL166W, strain qcr8, active compounds read low 0.998 | locus YJL187C, strain SWE1, active compounds read low 0.974 | locus YJR066W, strain TOR1, active compounds read low 0.965 | locus YKL160W, strain elf1, active compounds read low 1.05 | locus YKR026C, strain gcn3, active compounds read low 0.975 | locus YKR091W, strain srl3, active compounds read low 0.98 | locus YLL001W, strain dnm1, active compounds read low 1.05 | locus YLL026W, active compounds read low 0.979 | locus YLL041C, strain sdh2, active compounds read low 0.964 | locus YLR027C, strain aat2, active compounds read low 0.987 | locus YLR113W, strain HOG1, active compounds read low 0.955 | locus YLR221C, strain rsa3, active compounds read low 1.04 | locus YLR258W, strain gsy2, active compounds read low 0.979 | locus YLR262C, strain YPT6 (second series), active compounds read low 0.968 | locus YLR320W, strain mms22, active compounds read low 1.04 | locus YLR342W, strain FKS1, active compounds read low 0.977 | locus YLR357W, strain rsc2, active compounds read low 0.974 | locus YLR370C, strain arc18, active compounds read low 0.989 | locus YLR384C, strain iki3, active compounds read low 0.967 | locus YML120C, strain ndi1, active compounds read low 1.01 | locus YMR058W, strain fet3, active compounds read low 0.977 | locus YMR125W, strain sto1, active compounds read low 1.02 | locus YMR129W, active compounds read low 0.967 | locus YMR205C, strain PFK2, active compounds read low 1.01 | locus YMR231W, strain pep5, active compounds read low 0.966 | locus YNL071W, strain lat1, active compounds read low 0.963 | locus YNL183C, strain NPR1, active compounds read low 0.928 | locus YNL209W, strain ssb2, active compounds read low 0.973 | locus YNL248C, strain rpa49, active compounds read low 1.04 | locus YNL322C, strain KRE1 (second series), active compounds read low 0.977 | locus YNR049C, strain mso1, active compounds read low 0.969 | locus YOR001W, strain rrp6, active compounds read low 0.923 | locus YOR070C, strain gyp1, active compounds read low 1 | locus YOR080W, strain dia2, active compounds read low 0.96 | locus YOR083W, strain WHI5, active compounds read low 1.04 | locus YOR106W, strain vam3, active compounds read low 1.03 | locus YOR231W, strain MKK1, active compounds read low 0.952 | locus YOR265W, strain rbl2, active compounds read low 0.987 | locus YOR270C, strain vph1, active compounds read low 1.06 | locus YOR290C, strain snf2, active compounds read low 1.01 | locus YPL051W, strain arl3, active compounds read low 1.01 | locus YPL078C, strain atp4, active compounds read low 1.04 | locus YPL106C, strain sse1, active compounds read low 0.931 | locus YPL240C, strain hsp82, active compounds read low 0.963 | locus YPL256C, strain CLN2, active compounds read low 0.942

Nc1ncnc2c1ncn2C1OC2COP(O)(=S)O[C@@H]2[C@@H]1O (some centres undefined)
inactive: locus YAL013W, strain DEP1, active compounds read low 1.01 | locus YAL040C, strain CLN3, active compounds read low 1.01 | locus YDR150W, strain NUM1, active compounds read low 1.02 | locus YDR363W, strain ESC2, active compounds read low 0.99 | locus YER002W, strain NOP16, active compounds read low 0.989 | locus YGR078C, strain PAC10, active compounds read low 1 | locus YJR075W, strain HOC1, active compounds read low 0.997 | locus YNL128W, strain TEP1, active compounds read low 1.01 | locus YNL153C, strain GIM3, active compounds read low 1.03 | locus YNL175C, strain NOP13, active compounds read low 1.03 | locus YNL197C, strain WHI3, active compounds read low 1.02 | locus YNL224C, strain SQS1, active compounds read low 1.02 | locus YOR083W, strain WHI5 (second series), active compounds read low 0.997 | locus YPL241C, strain CIN2, active compounds read low 1.01
